Out of some 5,500 compounds screened, about 2,000 (36%) were called active. Roughly 18% stayed inconclusive and do not appear here. Cut-off read from the data, not from the text of the source: active = normalized growth mostly below about 0.91 (no sharp cut-off); inconclusive = no clear call, values can overlap the other calls; inactive = mostly above about 0.92. The list shows a part of the results.
Assay: chemical genetic growth profiling, strain panel (AID 1159580);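 note: tested at 20 µM; growth read once vehicle control cultures reached saturation at 30 °C; 1 = growth at the plate median or of vehicle wells; lower values mean less growth of the strain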
Settings: growth OD
[1] = S. cerevisiae deletion strains, locus YAL013W, strain DEP1, stronger effect = lower value
[2] = S. cerevisiae deletion strains, locus YBR229C, strain ROT2, stronger effect = lower value
[3] = S. cerevisiae deletion strains, locus YDL101C, strain DUN1, stronger effect = lower value
[4] = S. cerevisiae deletion strains, locus YDR150W, strain NUM1, stronger effect = lower value
[5] = S. cerevisiae deletion strains, locus YEL061C, strain CIN8, stronger effect = lower value
[6] = S. cerevisiae deletion strains, locus YGR078C, strain PAC10, stronger effect = lower value
[7] = S. cerevisiae deletion strains, locus YHR030C, strain SLT2, stronger effect = lower value
[8] = S. cerevisiae deletion strains, locus YHR087W, strain rtc3, stronger effect = lower value
[9] = S. cerevisiae deletion strains, locus YJL187C, strain SWE1, stronger effect = lower value
[10] = S. cerevisiae deletion strains, locus YJR043C, strain POL32, stronger effect = lower value
[11] = S. cerevisiae deletion strains, locus YJR075W, strain HOC1, stronger effect = lower value
[12] = S. cerevisiae deletion strains, locus YKL190W, strain CNB1, stronger effect = lower value
[13] = S. cerevisiae deletion strains, locus YLR039C, strain RIC1, stronger effect = lower value
[14] = S. cerevisiae deletion strains, locus YLR058C, strain SHM2 (second series), stronger effect = lower value
[15] = S. cerevisiae deletion strains, locus YLR085C, strain ARP6, stronger effect = lower value
[16] = S. cerevisiae deletion strains, locus YLR262C, strain YPT6, stronger effect = lower value
[17] = S. cerevisiae deletion strains, locus YML094W, strain GIM5, stronger effect = lower value
[18] = S. cerevisiae deletion strains, locus YMR219W, strain ESC1, stronger effect = lower value
[19] = S. cerevisiae deletion strains, locus YMR263W, strain SAP30, stronger effect = lower value
[20] = S. cerevisiae deletion strains, locus YMR307W, strain GAS1, stronger effect = lower value
[21] = S. cerevisiae deletion strains, locus YNL153C, strain GIM3, stronger effect = lower value
[22] = S. cerevisiae deletion strains, locus YNL298W, strain CLA4 (second series), stronger effect = lower value
[23] = S. cerevisiae deletion strains, locus YNL322C, strain KRE1, stronger effect = lower value
[24] = S. cerevisiae deletion strains, locus YNR030W, strain Alg12, stronger effect = lower value
[25] = S. cerevisiae deletion strains, locus YPL055C, strain LGE1, stronger effect = lower value
[26] = S. cerevisiae deletion strains, locus YPL241C, strain CIN2, stronger effect = lower value
[27] = S. cerevisiae deletion strains, locus YPR135W, strain CTF4, stronger effect = lower value
[28] = S. cerevisiae strains, strain wild type, stronger effect = lower value
[29] = S. cerevisiae deletion strains, locus YDL134C, strain PPH21, stronger effect = lower value
[30] = S. cerevisiae deletion strains, locus YNL128W, strain TEP1, stronger effect = lower value
[31] = S. cerevisiae deletion strains, locus YOL006C, strain TOP1, stronger effect = lower value
[32] = S. cerevisiae deletion strains, locus YGR229C, strain SMI1, stronger effect = lower value

Measured: normalized growth

NC(N)=NC(N)=Nc1cc(C(F)(F)F)cc(C(F)(F)F)c1
inactive: [1] 1 | [2] 0.999 | [3] 0.992 | [4] 0.998 | [5] 1.02 | [6] 0.995 | [7] 0.983 | [8] 0.99 | [9] 1 | [10] 1.01 | [11] 0.977 | [12] 1.01 | [13] 1.01 | [14] 1.01 | [15] 1.03 | [16] 1.01 | [17] 0.956 | [18] 1 | [19] 1.01 | [20] 0.963 | [21] 0.993 | [22] 0.988 | [23] 0.987 | [24] 1.01 | [25] 0.999 | [26] 1.12 | [27] 1 | [28] 1.01

NC(=NS(=O)(=O)c1cc(C(F)(F)F)cc(C(F)(F)F)c1)c1cccs1
inactive: [1] 0.975 | [2] 0.977 | S. cerevisiae deletion strains, locus YCL061C, strain MRC1, stronger effect = lower value 0.996 | [3] 0.994 | [29] 0.984 | [4] 0.969 | [5] 0.934 | [6] 0.963 | [7] 0.975 | [8] 1.01 | [9] 0.987 | [10] 0.957 | [14] 0.967 | [15] 0.928 | [17] 0.927 | [18] 0.982 | [19] 0.978 | [30] 1 | [21] 0.991 | [22] 0.933 | [23] 0.977 | [24] 0.942 | [31] 0.949 | [25] 0.9 | [26] 0.946 | [27] 0.877 | [28] 0.978
active: [11] 0.89 | [13] 0.561 | [16] 0.578

c1ccc2c3c([nH]c2c1)CNCC3
inactive: S. cerevisiae deletion strains, locus YBR021W, strain FUR4, stronger effect = lower value 1.01 | [2] 0.999 | S. cerevisiae deletion strains, locus YCL029C, strain bik1, stronger effect = lower value 1.02 | S. cerevisiae deletion strains, locus YDL035C, strain GPR1, stronger effect = lower value 0.991 | S. cerevisiae deletion strains, locus YDL074C, strain BRE1, stronger effect = lower value 1.01 | [3] 1.01 | S. cerevisiae deletion strains, locus YDL185W, strain tfp1, stronger effect = lower value 1.01 | S. cerevisiae deletion strains, locus YDL192W, strain arf1, stronger effect = lower value 0.997 | S. cerevisiae deletion strains, locus YDR101C, strain arx1, stronger effect = lower value 1.02 | [4] 1 | S. cerevisiae deletion strains, locus YDR162C, strain NBP2, stronger effect = lower value 0.965 | S. cerevisiae deletion strains, locus YDR318W, strain mcm21, stronger effect = lower value 0.979 | S. cerevisiae deletion strains, locus YDR388W, stronger effect = lower value 0.997 | S. cerevisiae deletion strains, locus YDR502C, strain sam2, stronger effect = lower value 1.01 | [5] 0.997 | S. cerevisiae deletion strains, locus YER110C, stronger effect = lower value 1 | S. cerevisiae deletion strains, locus YER155C, strain BEM2, stronger effect = lower value 1.01 | S. cerevisiae deletion strains, locus YER167W, strain BCK2, stronger effect = lower value 0.999 | S. cerevisiae deletion strains, locus YGL078C, strain dbp3, stronger effect = lower value 0.997 | S. cerevisiae deletion strains, locus YGL086W, strain mad1, stronger effect = lower value 1.02 | S. cerevisiae deletion strains, locus YGL248W, strain PDE1, stronger effect = lower value 0.994 | [6] 1 | S. cerevisiae deletion strains, locus YGR135W, strain pre9, stronger effect = lower value 0.97 | S. cerevisiae deletion strains, locus YGR252W, strain gcn5, stronger effect = lower value 0.906 | [7] 1 | S. cerevisiae deletion strains, locus YHR079C, strain IRE1 (second series), stronger effect = lower value 1.01 | S. cerevisiae deletion strains, locus YHR094C, strain hxt1, stronger effect = lower value 1 | S. cerevisiae deletion strains, locus YHR129C, strain ARP1, stronger effect = lower value 1.01 | S. cerevisiae deletion strains, locus YHR200W, strain rpn10, stronger effect = lower value 1 | S. cerevisiae deletion strains, locus YIL066C, strain RNR3, stronger effect = lower value 1 | S. cerevisiae deletion strains, locus YIL073C, strain SPO22, stronger effect = lower value 1.05 | S. cerevisiae deletion strains, locus YIL125W, strain kgd1, stronger effect = lower value 1.02 | S. cerevisiae deletion strains, locus YIR030C, strain dcg1, stronger effect = lower value 1.01 | S. cerevisiae deletion strains, locus YJL095W, strain BCK1, stronger effect = lower value 0.987 | S. cerevisiae deletion strains, locus YJL134W, strain LCB3, stronger effect = lower value 0.999 | S. cerevisiae deletion strains, locus YJL168C, strain set2, stronger effect = lower value 1 | S. cerevisiae deletion strains, locus YJL187C, strain SWE1 (second series), stronger effect = lower value 0.997 | [10] 1.01 | S. cerevisiae deletion strains, locus YKL009W, strain mrt4, stronger effect = lower value 1.01 | S. cerevisiae deletion strains, locus YKL068W, stronger effect = lower value 1 | S. cerevisiae deletion strains, locus YKL085W, strain MDH1 (second series), stronger effect = lower value 1 | S. cerevisiae deletion strains, locus YKL085W, strain MDH1, stronger effect = lower value 1 | [12] 1 | S. cerevisiae deletion strains, locus YKR001C, strain vps1, stronger effect = lower value 1.02 | [13] 1.01 | S. cerevisiae deletion strains, locus YLR058C, strain SHM2, stronger effect = lower value 0.985 | S. cerevisiae deletion strains, locus YLR102C, strain apc9, stronger effect = lower value 1 | [16] 0.993 | S. cerevisiae deletion strains, locus YLR268W, strain sec22, stronger effect = lower value 1.03 | S. cerevisiae deletion strains, locus YLR330W, strain CHS5, stronger effect = lower value 1.01 | S. cerevisiae deletion strains, locus YLR342W, strain FKS1 (second series), stronger effect = lower value 0.976 | S. cerevisiae deletion strains, locus YLR371W, strain rom2, stronger effect = lower value 1.02 | S. cerevisiae deletion strains, locus YLR418C, strain cdc73, stronger effect = lower value 0.96 | S. cerevisiae deletion strains, locus YML016C, strain PPZ1, stronger effect = lower value 0.997 | S. cerevisiae deletion strains, locus YML032C, strain rad52, stronger effect = lower value 0.966 | S. cerevisiae deletion strains, locus YML124C, strain tub3, stronger effect = lower value 0.996 | S. cerevisiae deletion strains, locus YMR078C, strain ctf18, stronger effect = lower value 1.02 | S. cerevisiae deletion strains, locus YMR223W, strain ubp8, stronger effect = lower value 0.972 | [19] 1 | [20] 1.02 | S. cerevisiae deletion strains, locus YNL067W, strain RPL9B, stronger effect = lower value 1 | [30] 1.01 | [21] 0.997 | S. cerevisiae deletion strains, locus YNL233W, strain BNI4, stronger effect = lower value 1 | S. cerevisiae deletion strains, locus YNL250W, strain rad50, stronger effect = lower value 1.01 | S. cerevisiae deletion strains, locus YNL271C, strain bni1, stronger effect = lower value 1.01 | S. cerevisiae deletion strains, locus YNL298W, strain CLA4, stronger effect = lower value 0.99 | S. cerevisiae deletion strains, locus YNL307C, strain MCK1, stronger effect = lower value 1.01 | S. cerevisiae deletion strains, locus YNR052C, strain pop2, stronger effect = lower value 0.971 | [31] 1.06 | S. cerevisiae deletion strains, locus YOL012C, strain htz1 0.744 | S. cerevisiae deletion strains, locus YOL147C, strain pex11, stronger effect = lower value 1 | S. cerevisiae deletion strains, locus YOR061W, strain CKA2, stronger effect = lower value 0.998 | S. cerevisiae deletion strains, locus YOR069W, strain VPS5, stronger effect = lower value 1 | S. cerevisiae deletion strains, locus YOR136W, strain idh2, stronger effect = lower value 1.02 | S. cerevisiae deletion strains, locus YOR144C, strain elg1, stronger effect = lower value 1.01 | S. cerevisiae deletion strains, locus YOR184W, strain ser1, stronger effect = lower value 1 | S. cerevisiae deletion strains, locus YOR316C, strain cot1, stronger effect = lower value 1.01 | [25] 0.983 | [26] 0.988 | S. cerevisiae deletion strains, locus YPR119W, strain clb2, stronger effect = lower value 1.01 | S. cerevisiae deletion strains, locus YPR141C, strain kar3, stronger effect = lower value 1.01 | S. cerevisiae deletion strains, locus YPR163C, strain tif3, stronger effect = lower value 1.01 | S. cerevisiae deletion strains, locus YPR167C, strain met16, stronger effect = lower value 0.992 | S. cerevisiae deletion strains, strain wtn01, stronger effect = lower value 1.03 | [28] 0.989

CN1CCCC12NCCc1c2[nH]c2ccccc12 (stereo unspecified)
inactive: [1] 0.993 | [2] 1 | [3] 1 | [4] 0.98 | [5] 0.998 | [6] 0.993 | [32] 0.997 | [7] 0.981 | [8] 0.986 | [10] 0.999 | [11] 0.973 | [13] 0.976 | [14] 0.987 | [15] 0.991 | [16] 0.976 | [17] 1.06 | [18] 1.01 | [19] 0.985 | [21] 1 | [22] 0.982 | [23] 1 | [24] 0.965 | [25] 1.01 | [26] 0.969 | [27] 1.03

c1ccc2c(c1)CCc1c-2[nH]c2ccccc12
active: [1] 0.641 | [2] 0.682 | [3] 0.62 | [29] 0.461 | [4] 0.704 | [5] 0.415 | [6] 0.732 | [32] 0.735 | [7] 0.137 | [8] 0.748 | [10] 0.751 | [11] 0.562 | [13] 0.162 | [14] 0.827 | [15] 0.109 | [16] 0.142 | [17] 0.467 | [18] 0.783 | [19] 0.634 | [21] 0.7 | [22] 0.23 | [23] 0.91 | [24] 0.418 | [31] 0.115 | [25] 0.322 | [26] 0.416 | [27] 0.294

Source: PubChem BioAssay AID1159580 (chemical genetic matrix, 2015)
